Experimental data: PubChem BioAssay (NCATS)
Several values for one entry are separate records, joined by “and”; a condition that tells them apart may be missing. Equal values may be shown once. Results filed as inconclusive are left out. Unmarked numbers belong to inactive results. Activity calls are given as the source filed them. Calls come from the whole dose curve; as a rule, active = well fitted curve in the direction sought with a large enough effect; inconclusive = small, poorly fitted or top-dose-only effect, or another doubt; inactive = no such curve, though single readings can be large; an effect the other way counts as inactive or inconclusive.

How the values were obtained:
[1] = molecular target: Cellular tumor antigen p53 (Homo sapiens) (UniProt P04637); assay: Primary qHTS for small molecule compounds that upregulate eGFP-tagged delta133p53alpha (in N-terminal) cells. (AID 2060322); conditions: NCI-H358 eGFP-delta133p53alpha fluorescence, 24 h; activation: active compounds read high; note: nearly all actives have a fitted effect of over 75% in size;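 for activation: series mostly up to about 56 µM; 0% = DMSO vehicle and 100% = reference activator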
Cellular tumor antigen p53 (Homo sapiens), sequence (P04637 whole entry, looked up): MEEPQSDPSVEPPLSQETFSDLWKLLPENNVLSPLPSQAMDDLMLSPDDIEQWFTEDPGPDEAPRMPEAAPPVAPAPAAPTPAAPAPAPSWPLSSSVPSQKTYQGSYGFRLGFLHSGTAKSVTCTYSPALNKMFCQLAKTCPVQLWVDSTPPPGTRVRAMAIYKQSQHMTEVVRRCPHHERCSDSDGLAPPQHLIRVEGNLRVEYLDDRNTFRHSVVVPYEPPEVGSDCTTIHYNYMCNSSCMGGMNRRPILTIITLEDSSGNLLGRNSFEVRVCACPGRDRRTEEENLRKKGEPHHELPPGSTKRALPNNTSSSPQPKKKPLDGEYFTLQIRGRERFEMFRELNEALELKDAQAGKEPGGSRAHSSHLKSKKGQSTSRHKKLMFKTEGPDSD
In short: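 NCI-H358 cells pre-induced 24 h with 10 ng/ml doxycycline to express N-terminal eGFP-delta133p53alpha, then dosed 24 h at 37C without doxycycline; fixed, Hoechst-stained, GFP intensity by laser scanning cytometry, normalized to DMSO (0%) and 57.5 uM 5-azacytidine (100%).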

[2] = BET inhibitor-based combinations targeting novel dependencies in MECOM-rearranged (r) AML: SET-2 cell line (AID 2202231); conditions: SET-2 AML cells viability, CellTiter-Glo luminescence, 48 h; viability: active compounds read low, concentration not given here; note: nearly all actives have a fitted effect of over 35% in size;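 for viability: plate controls were DMSO treated cells for no effect and wells without cells for full effect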
In short: (§1)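 Each compound was tested at eleven concentrations on cells seeded at 500/well. After two days' incubation, ATP-based luminescence reported viability; responses relative to DMSO and blank wells yielded AUC and cell-line-centred Z-AUC.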

[3] = BET inhibitor-based combinations targeting novel dependencies in MECOM-rearranged (r) AML: OCI-AML3 cell line (AID 2202232); conditions: Potency: OCI-AML3 viability; note: nearly all actives have a fitted effect of over 35% in size
In short: as §1

[4] = BET inhibitor-based combinations targeting novel dependencies in MECOM-rearranged (r) AML: MV-4-11 cell line (AID 2202233); note: nearly all actives have a fitted effect of over 45% in size
In short: (§2)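 First, 500 cells per well were seeded; next, drugs were pinned as 11-point doses; then plates sat 48 hr in the incubator; finally CellTiter-Glo was added and luminescence read, with AUC and Z-AUC computed.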

[5] = BET inhibitor-based combinations targeting novel dependencies in MECOM-rearranged (r) AML: HNT-34 cell line (AID 2202234); note: nearly all actives have a fitted effect of over 35% in size
In short: as §2

[6] = BET inhibitor-based combinations targeting novel dependencies in MECOM-rearranged (r) AML: UCSD-AML1 cell line (AID 2202235); note: nearly all actives have a fitted effect of over 40% in size
In short: as §2

[7] = BET inhibitor-based combinations targeting novel dependencies in MECOM-rearranged (r) AML: AML-191 cell line (AID 2202236; note: nearly all actives have a fitted effect of over 35% in size)
In short: as §1

[8] = BET inhibitor-based combinations targeting novel dependencies in MECOM-rearranged (r) AML: AML-194 cell line (AID 2202237; note: nearly all actives have a fitted effect of over 40% in size)
In short: as §1
Potency is the fitted concentration of half-maximal effect.

Structure (SMILES) | activation [1] | viability [2] [%] | Potency [3] | Potency [4] | Potency [5] | Potency [6] | Potency [7] | Potency [8] | Potency [2] | Potency [1]
NC(=O)c1ncn([C@@H]2O[C@H](CO)[C@@H](O)[C@H]2O)c1N | -7.53% | 114 | inactive | inactive | inactive | inactive | inactive | inactive |  | 
O=C(Nc1c(Cl)cncc1Cl)c1ccc(OC(F)F)c(OCC2CC2)c1 | -4.21% | 98.8 | inactive | inactive | inactive | inactive | inactive | inactive |  | 
COc1ccc2nc3cc(Cl)ccc3c(Nc3cc(CN4CCCC4)c(O)c(CN4CCCC4)c3)c2n1 | 55.3% |  | 7.42 µM (active) | 4.68 µM (active) | 11.8 µM (active) | 8.33 µM (active) | 10.5 µM (active) | 10.5 µM (active) | 7.42 µM (active) | 
CC(C(=O)O)c1ccc(-c2ccccc2)c(F)c1 (stereo not given) | 3.78% | 111 | inactive | inactive | inactive | inactive | inactive | inactive |  | 
COc1cccc2c1C(=O)c1c(O)c3c(c(O)c1C2=O)C[C@@](O)(C(=O)CO)C[C@@H]3O[C@H]1C[C@H](N)[C@H](OC2CCCCO2)[C@H](C)O1 (stereo not given in full) | 3.12% |  | 0.186 µM (active) | 18.6 nM (active) and 74.2 nM (active) | 332 nM (active) and 235 nM (active) | 209 nM (active) and 263 nM (active) | 118 nM (active) and 372 nM (active) | 332 nM (active) and 296 nM (active) | 1.32 µM (active) and 833 nM (active) | 
N#Cc1ccc(NC(=O)Nc2ccccc2Br)c2n[nH]nc12 | -2.35% | 105 | 14.8 µM (active) | inactive | inactive | inactive |  | inactive |  | 
Cc1ccc(C(=O)c2cc(O)c(O)c([N+](=O)[O-])c2)cc1 | 1.67% and 0.973% | 104 | inactive | inactive | inactive | inactive |  | inactive |  | 
N#Cc1ccnc(Nc2cc(C3CCN(C4COC4)CC3)cc(N3CCC(F)(F)C3)n2)c1 |  |  | 8.33 µM (active) | 0.235 µM (active) | 0.833 µM (active) | 2.95 µM (active) | 2.95 µM (active) | 4.17 µM (active) | 3.72 µM (active) | 27.2 µM (active)
COc1cc(C[C@@H](CO)[C@H](CO)Cc2ccc(O)c(OC)c2)ccc1O | -3.34% | 120 | inactive | inactive | inactive | inactive | inactive | inactive |  | 
